Assay results as given in article PMC5540273 (PLoS ONE, 2017).
Where two headings read alike, the source gives them in different places.

What was measured:
[1] = test system: FYN; settings: concentration: 1 μM, replicates: in singlicate; n = 1
[2] = test system: GAK; settings: concentration: 1 μM, replicates: in singlicate; n = 1
[3] = test system: T1, GCN2(Kin.Dom.2,S808G); settings: concentration: 1 μM, replicates: in singlicate; n = 1
T1 construct: gene EIF2AK4

[4] = test system: GRK1; settings: concentration: 1 μM, replicates: in singlicate; n = 1
[5] = test system: T2, GRK2; settings: concentration: 1 μM, replicates: in singlicate; n = 1
T2 construct: gene ADRBK1

[6] = test system: T3, GRK3; settings: concentration: 1 μM, replicates: in singlicate; n = 1
T3 construct: gene ADRBK2

[7] = test system: GRK4; settings: concentration: 1 μM, replicates: in singlicate; n = 1
[8] = test system: GRK7; settings: concentration: 1 μM, replicates: in singlicate; n = 1
[9] = test system: GSK3A; settings: n = 1
[10] = test system: GSK3B; settings: n = 1
[11] = concentration: 1 μM, replicates: in singlicate
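Note: KINOMEscan kinase panel screen.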

Row | SMILES | %Inh [1] [%] | %Inh [2] [%] | %Inh [3] [%] | %Inh [4] [%] | %Inh [5] [%] | %Inh [6] [%] | %Inh [7] [%] | %Inh [8] [%] | %Inh [9, 11] [%] | %Inh [10, 11] [%] | %Inh ([9]; 1 µM) [%] | %Inh ([10]; 1 µM) [%]
1 | C[C@@H](Oc1cc(-n2cnc3cc(-c4ccnc(NCCS(C)(=O)=O)c4)ccc32)sc1C(N)=O)c1ccccc1Cl [GSK907232] | 14 | 64 | 71 | 0 | 0 | 39 | 82 | 0 | 0 | 16 |  | 
2 | O=C(Nc1cccc(-c2nn3ccccc3c2-c2ccnc(Nc3cccc(F)c3)n2)c1)c1c(F)ccc(F)c1Cl [GSK357952] | 66 | 14 | 1 | 5 | 0 | 0 | 5 | 0 | 0 | 6 |  | 
3 | COc1cc(Nc2nccc(-c3c(-c4cccc(NC(=O)c5c(F)cccc5F)c4)nn4ccccc34)n2)cc(OC)c1OC [GSK323521] | 23 | 28 | 29 | 13 | 0 | 0 | 16 | 0 | 0 | 23 |  | 
4 | COCCOCCOc1cc2ncc3c4ccc(C#N)cc4[nH]c3c2cc1OC | 15 | 99.3 | 94.6 | 29 | 7 | 0 | 83 | 0 | 0 | 0 |  | 
5 | COc1cc(Nc2nccc(-c3c(-c4cccc(NC(=O)c5c(F)cccc5F)c4)nn4ncccc34)n2)cc(OC)c1OC [GSK327238] | 97.5 | 31 | 69 | 0 | 0 | 0 | 0 | 0 | 11 | 7 |  | 
6 | CN1CCN(CCCNc2nccc(-c3c(-c4ccc(F)cc4)nn4cc(C(F)(F)F)ccc34)n2)CC1 [GW621581] | 0 | 78 | 4 | 0 | 4 | 0 | 8 | 0 | 25 | 3 |  | 
7 | CCc1ccc(-c2ccc3c(c2)-c2c(cnn2C)S(=O)(=O)N3C)cc1 | 3 | 8 | 16 | 11 | 0 | 0 | 16 | 0 | 0 | 13 |  | 
8 | CCn1c(-c2nonc2N)nc2c(C#CC(C)(C)O)ncc(OCCCCN)c21.O=C(O)C(F)(F)F.O=C(O)C(F)(F)F [GSK507274] | 0 | 41 | 13 | 65 | 0 | 44 | 21 | 75 |  |  | 78 | 100
9 | COC(=O)Nc1nc2cc(Oc3ccc(NC(=O)Nc4cc(C(F)(F)F)ccc4F)cn3)ccc2[nH]1.Cl.Cl [GW681170] | 41 | 5 | 0 | 0 | 0 | 0 | 0 | 0 | 0 | 8 |  | 
10 | COC(=O)Nc1nc2ccc(Oc3ccc(NC(=O)Nc4cc(C(F)(F)F)ccc4F)cc3)cc2n1C.Cl [GW692089] | 0 | 0 | 0 | 0 | 0 | 49 | 6 | 0 | 9 | 0 |  | 
11 | Cl.c1ccc(-c2ccc3c(Nc4ccc5[nH]ccc5c4)ccnc3c2)nc1 [GW440138] | 46 | 64 | 0 | 0 | 0 | 50 | 0 | 0 | 26 | 0 |  | 
12 | COc1cccc(C(=O)Nc2cccc(Oc3ccc4nc(NC(=O)C5CC5)cn4n3)c2)c1 | 84 | 33 | 22 | 17 | 0 | 0 | 0 | 0 | 8 | 10 |  | 
13 | CCCCc1nn2ncccc2c1-c1ccnc(Nc2ccc(N3CCN(C)CC3)cc2)n1 [GW684941] | 58 | 91.7 | 93 | 0 | 0 | 62 | 16 | 0 | 7 | 5 |  | 
14 | Cl.Cl.NCC(NCc1ccc(-c2ccnc3[nH]ccc23)s1)c1ccccc1 (stereo not shown) [GSK1321565] | 0 | 34 | 0 | 50 | 0 | 37 | 82 | 83 | 0 | 0 |  | 
15 | CNC(=O)c1ccccc1Nc1nc(Nc2ccc(N3CCOCC3)cc2)ncc1Cl.Cl [GSK1576028] | 98.3 | 96.9 | 100 | 15 | 13 | 0 | 84 | 3 | 76 | 72 |  | 
16 | COc1cc2c(cc1OCCN1CCNCC1)ncc1c3ccc(C#N)cc3[nH]c21 | 3 | 99.3 | 92.5 | 3 | 0 | 34 | 88 | 0 | 0 | 26 |  | 
